Of roughly 7,900 targets only a part is listed; those with a hit were picked by preference. About 0.6% of all pairs of compound and target were hits.
Key:
Assay in all cases: log2 fold change, soluble protein after heating vs DMSO (PISA); higher = thermal stabilisation; K562 cells, 10 uM, 30 min; active = over 0.2 and 3.5 SD of the protein, either way, in both replicates (recomputed)
[1] = compound: C1=CC=C(C=C1)[C@H](COC2=CC3=C(C=C2)NC(=O)N3)NC(=O)C4=CC=CN(C4=O)CC5=CC(=C(C=C5)F)F
Summary of the method: (§1)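 K562 cells (2×10^6 cells/mL) were treated with 10 μM compound for 30 min, and aliquots were heated for 3 min over 48°C-58°C. Pooled aliquots were extracted in PBS with 0.5% NP-40 at 4°C, and the supernatant after 21,000xg for 90 min was measured by TMTpro 16plex LC-MS/MS with channel sums equalised. Reported thermal stability, relative to control samples and from duplicates, is a log2 fold change.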

[2] = compound: CC1=C(SC2=C1C(=N[C@H](C3=NN=C(N32)C)CC(=O)N)C4=CC=C(C=C4)Cl)C
Summary of the method: as §1

[3] = compound: CC1=C2C(=CC=C1)N=C(N(C2=O)C3=CC=CC=C3C)CN4C=NC5=C(N=CN=C54)N
Summary of the method: as §1

[4] = compound: Cc1sc2c(c1C)C(c1ccc(Cl)cc1)=N[C@@H](CC(=O)OC(C)(C)C)c1nnc(C)n1-2
Summary of the method: as §1

[5] = compound: c1ccc([C@@H]2C[C@H]2NC2CCNCC2)cc1
Summary of the method: as §1

Measured: log2 fold change

ILF2 (UniProt Q12905)
inactive: [1] 0.047 | [2] -0.078 | [3] -0.141 | [4] 0.14 | [5] 0.034

ILRUN (UniProt Q9H6K1)
inactive: [1] 0.029 | [2] 0.031 | [3] 0.119 | [4] 0.014 | [5] -0.009

MAGI1 (UniProt Q96QZ7)
inactive: [1] 0.025 | [2] -0.026 | [3] -0.005 | [4] 0.054 | [5] -0.016

LMF2 (UniProt Q9BU23)
inactive: [1] -0.001 | [2] -0.013 | [3] 0.097 | [4] -0.012 | [5] -0.053

MDC1 (UniProt Q14676)
inactive: [1] -0.005 | [2] -0.045 | [3] -0.092 | [4] 0.068 | [5] 0.04

MCU (UniProt Q8NE86)
inactive: [1] -0.02 | [2] 0.035 | [3] 0.038 | [4] -0.018 | [5] -0.013

LDAH isoform 2 (UniProt Q9H6V9)
UniProt Q9H6V9, sequence (Q9H6V9 whole entry, looked up): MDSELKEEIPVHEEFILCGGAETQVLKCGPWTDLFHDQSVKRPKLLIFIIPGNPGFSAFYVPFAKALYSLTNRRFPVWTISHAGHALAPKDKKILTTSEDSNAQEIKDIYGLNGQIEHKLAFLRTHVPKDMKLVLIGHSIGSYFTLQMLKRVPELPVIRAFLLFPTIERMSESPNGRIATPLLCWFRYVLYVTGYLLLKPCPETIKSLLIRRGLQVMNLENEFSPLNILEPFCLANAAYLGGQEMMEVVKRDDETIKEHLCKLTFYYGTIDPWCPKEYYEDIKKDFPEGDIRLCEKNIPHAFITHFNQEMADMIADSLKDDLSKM
inactive: [1] -0.125 | [2] 0.019 | [3] 0.086 | [4] 0.174 | [5] -0.059

MAPK14 (UniProt Q16539)
inactive: [1] -0.01 | [2] 0.153 | [3] 0.061 | [4] -0.03 | [5] -0.089

LUC7L2 (UniProt Q9Y383)
inactive: [1] 0.023 | [2] -0.044 | [3] 0.036 | [4] 0.006 | [5] 0.014

KEL (UniProt P23276)
inactive: [1] -0.067 | [2] 0.003 | [3] 0.017 | [4] 0.019 | [5] 0.067

IGFBP4 (UniProt P22692)
inactive: [1] -0.019 | [2] -0.046 | [3] 0.087 | [4] -0.103 | [5] 0.148

MEAK7 (UniProt Q6P9B6)
inactive: [1] -0.009 | [2] 0.051 | [3] 0.042 | [4] -0.009 | [5] -0.048

ILF3 isoform 7 (UniProt Q12906)
inactive: [1] 0.038 | [2] -0.061 | [3] -0.126 | [4] 0.194 | [5] 0.028

IRF2BPL (UniProt Q9H1B7)
inactive: [1] -0.051 | [2] 0.027 | [3] 0.001 | [4] -0.067 | [5] -0.043

IL27RA (UniProt Q6UWB1)
inactive: [1] 0.021 | [2] 0.144 | [3] 0.002 | [4] 0.097 | [5] 0.096

KIFBP (UniProt Q96EK5)
UniProt Q96EK5, sequence (Q96EK5 whole entry, looked up): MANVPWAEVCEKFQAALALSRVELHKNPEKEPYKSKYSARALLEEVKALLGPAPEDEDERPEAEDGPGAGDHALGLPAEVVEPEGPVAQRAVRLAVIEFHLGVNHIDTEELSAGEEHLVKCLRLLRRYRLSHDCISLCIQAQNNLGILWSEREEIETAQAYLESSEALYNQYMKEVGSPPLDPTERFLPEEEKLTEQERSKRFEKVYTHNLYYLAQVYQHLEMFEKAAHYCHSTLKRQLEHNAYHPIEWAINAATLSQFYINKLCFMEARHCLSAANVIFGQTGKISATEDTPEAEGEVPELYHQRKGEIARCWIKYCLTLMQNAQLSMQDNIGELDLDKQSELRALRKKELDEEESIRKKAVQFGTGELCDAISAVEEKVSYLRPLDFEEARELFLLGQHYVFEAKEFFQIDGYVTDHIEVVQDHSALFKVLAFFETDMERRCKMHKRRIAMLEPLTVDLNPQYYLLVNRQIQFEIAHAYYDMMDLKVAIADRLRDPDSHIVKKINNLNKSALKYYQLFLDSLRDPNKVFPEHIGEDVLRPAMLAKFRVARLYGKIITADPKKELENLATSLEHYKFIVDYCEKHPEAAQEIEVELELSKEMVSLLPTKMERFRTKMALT
inactive: [1] -0.075 | [2] 0.025 | [3] 0.06 | [4] -0.058 | [5] 0.005

MCL1 (UniProt Q07820)
inactive: [1] -0.013 | [2] 0.125 | [3] 0.135 | [4] 0.057 | [5] 0.073

LIMD1 (UniProt Q9UGP4)
inactive: [1] 0.006 | [2] 0.004 | [3] -0.014 | [4] -0.005 | [5] 0.028

METAP1D (UniProt Q6UB28)
inactive: [1] 0.106 | [2] -0.125 | [3] 0.083 | [4] 0.08 | [5] 0.127

LMNB2 (UniProt Q03252)
UniProt Q03252, sequence (Q03252 whole entry, looked up): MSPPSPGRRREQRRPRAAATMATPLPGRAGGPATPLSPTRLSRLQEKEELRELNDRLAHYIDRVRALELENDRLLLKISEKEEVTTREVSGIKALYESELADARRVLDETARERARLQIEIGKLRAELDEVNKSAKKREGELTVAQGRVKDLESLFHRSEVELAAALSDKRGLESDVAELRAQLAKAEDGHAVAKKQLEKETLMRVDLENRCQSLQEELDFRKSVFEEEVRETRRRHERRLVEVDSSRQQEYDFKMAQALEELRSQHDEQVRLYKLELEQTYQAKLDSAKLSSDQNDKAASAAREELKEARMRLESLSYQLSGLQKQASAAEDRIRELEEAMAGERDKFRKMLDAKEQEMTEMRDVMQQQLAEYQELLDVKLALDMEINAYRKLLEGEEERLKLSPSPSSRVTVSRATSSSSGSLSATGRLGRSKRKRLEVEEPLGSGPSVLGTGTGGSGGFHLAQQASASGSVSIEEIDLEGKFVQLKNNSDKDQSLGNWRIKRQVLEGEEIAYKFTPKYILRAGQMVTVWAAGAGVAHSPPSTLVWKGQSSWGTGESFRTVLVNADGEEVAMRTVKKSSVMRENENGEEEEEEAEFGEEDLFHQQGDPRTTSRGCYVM
inactive: [1] 0.04 | [2] 0.052 | [3] 0.062 | [4] -0.04 | [5] 0.053

MFN1 (UniProt Q8IWA4)
UniProt Q8IWA4, sequence (Q8IWA4 whole entry, looked up): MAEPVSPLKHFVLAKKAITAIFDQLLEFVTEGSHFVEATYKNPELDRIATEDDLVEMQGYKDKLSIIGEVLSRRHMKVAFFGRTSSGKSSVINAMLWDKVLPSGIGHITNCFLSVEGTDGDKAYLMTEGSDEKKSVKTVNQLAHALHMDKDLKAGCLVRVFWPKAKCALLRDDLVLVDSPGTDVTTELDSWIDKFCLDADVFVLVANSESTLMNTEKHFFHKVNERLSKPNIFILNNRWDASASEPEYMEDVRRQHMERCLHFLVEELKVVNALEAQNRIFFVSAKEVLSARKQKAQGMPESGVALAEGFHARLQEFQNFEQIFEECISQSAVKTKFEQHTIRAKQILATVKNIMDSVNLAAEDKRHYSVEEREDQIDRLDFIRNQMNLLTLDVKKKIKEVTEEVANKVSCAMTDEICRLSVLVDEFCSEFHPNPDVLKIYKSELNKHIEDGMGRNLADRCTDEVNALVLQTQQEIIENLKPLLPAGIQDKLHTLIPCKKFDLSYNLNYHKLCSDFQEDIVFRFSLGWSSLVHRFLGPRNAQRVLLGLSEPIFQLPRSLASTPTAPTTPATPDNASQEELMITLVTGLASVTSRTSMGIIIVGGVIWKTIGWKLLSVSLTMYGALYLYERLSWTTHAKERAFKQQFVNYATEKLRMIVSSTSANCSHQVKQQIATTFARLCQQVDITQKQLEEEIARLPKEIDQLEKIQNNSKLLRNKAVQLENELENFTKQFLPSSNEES
inactive: [1] 0.058 | [2] 0.042 | [3] 0.05 | [4] 0.07 | [5] -0.01

MAPRE3 (UniProt Q9UPY8)
UniProt Q9UPY8, sequence (Q9UPY8 whole entry, looked up): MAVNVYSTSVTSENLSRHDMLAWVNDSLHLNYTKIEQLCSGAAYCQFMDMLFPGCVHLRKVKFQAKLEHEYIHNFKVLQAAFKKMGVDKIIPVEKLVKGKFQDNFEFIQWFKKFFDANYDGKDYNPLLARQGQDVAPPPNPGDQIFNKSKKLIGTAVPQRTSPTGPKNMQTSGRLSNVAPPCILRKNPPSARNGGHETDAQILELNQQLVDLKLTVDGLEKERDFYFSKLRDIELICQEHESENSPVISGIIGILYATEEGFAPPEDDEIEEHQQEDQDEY
inactive: [1] -0.042 | [2] 0.011 | [3] 0.026 | [4] -0.01 | [5] -0.014

LMBRD2 (UniProt Q68DH5)
inactive: [1] 0.029 | [2] 0.084 | [3] 0.06 | [4] -0.12 | [5] -0.035

IGF2R (UniProt P11717)
UniProt P11717, sequence (P11717 whole entry, looked up): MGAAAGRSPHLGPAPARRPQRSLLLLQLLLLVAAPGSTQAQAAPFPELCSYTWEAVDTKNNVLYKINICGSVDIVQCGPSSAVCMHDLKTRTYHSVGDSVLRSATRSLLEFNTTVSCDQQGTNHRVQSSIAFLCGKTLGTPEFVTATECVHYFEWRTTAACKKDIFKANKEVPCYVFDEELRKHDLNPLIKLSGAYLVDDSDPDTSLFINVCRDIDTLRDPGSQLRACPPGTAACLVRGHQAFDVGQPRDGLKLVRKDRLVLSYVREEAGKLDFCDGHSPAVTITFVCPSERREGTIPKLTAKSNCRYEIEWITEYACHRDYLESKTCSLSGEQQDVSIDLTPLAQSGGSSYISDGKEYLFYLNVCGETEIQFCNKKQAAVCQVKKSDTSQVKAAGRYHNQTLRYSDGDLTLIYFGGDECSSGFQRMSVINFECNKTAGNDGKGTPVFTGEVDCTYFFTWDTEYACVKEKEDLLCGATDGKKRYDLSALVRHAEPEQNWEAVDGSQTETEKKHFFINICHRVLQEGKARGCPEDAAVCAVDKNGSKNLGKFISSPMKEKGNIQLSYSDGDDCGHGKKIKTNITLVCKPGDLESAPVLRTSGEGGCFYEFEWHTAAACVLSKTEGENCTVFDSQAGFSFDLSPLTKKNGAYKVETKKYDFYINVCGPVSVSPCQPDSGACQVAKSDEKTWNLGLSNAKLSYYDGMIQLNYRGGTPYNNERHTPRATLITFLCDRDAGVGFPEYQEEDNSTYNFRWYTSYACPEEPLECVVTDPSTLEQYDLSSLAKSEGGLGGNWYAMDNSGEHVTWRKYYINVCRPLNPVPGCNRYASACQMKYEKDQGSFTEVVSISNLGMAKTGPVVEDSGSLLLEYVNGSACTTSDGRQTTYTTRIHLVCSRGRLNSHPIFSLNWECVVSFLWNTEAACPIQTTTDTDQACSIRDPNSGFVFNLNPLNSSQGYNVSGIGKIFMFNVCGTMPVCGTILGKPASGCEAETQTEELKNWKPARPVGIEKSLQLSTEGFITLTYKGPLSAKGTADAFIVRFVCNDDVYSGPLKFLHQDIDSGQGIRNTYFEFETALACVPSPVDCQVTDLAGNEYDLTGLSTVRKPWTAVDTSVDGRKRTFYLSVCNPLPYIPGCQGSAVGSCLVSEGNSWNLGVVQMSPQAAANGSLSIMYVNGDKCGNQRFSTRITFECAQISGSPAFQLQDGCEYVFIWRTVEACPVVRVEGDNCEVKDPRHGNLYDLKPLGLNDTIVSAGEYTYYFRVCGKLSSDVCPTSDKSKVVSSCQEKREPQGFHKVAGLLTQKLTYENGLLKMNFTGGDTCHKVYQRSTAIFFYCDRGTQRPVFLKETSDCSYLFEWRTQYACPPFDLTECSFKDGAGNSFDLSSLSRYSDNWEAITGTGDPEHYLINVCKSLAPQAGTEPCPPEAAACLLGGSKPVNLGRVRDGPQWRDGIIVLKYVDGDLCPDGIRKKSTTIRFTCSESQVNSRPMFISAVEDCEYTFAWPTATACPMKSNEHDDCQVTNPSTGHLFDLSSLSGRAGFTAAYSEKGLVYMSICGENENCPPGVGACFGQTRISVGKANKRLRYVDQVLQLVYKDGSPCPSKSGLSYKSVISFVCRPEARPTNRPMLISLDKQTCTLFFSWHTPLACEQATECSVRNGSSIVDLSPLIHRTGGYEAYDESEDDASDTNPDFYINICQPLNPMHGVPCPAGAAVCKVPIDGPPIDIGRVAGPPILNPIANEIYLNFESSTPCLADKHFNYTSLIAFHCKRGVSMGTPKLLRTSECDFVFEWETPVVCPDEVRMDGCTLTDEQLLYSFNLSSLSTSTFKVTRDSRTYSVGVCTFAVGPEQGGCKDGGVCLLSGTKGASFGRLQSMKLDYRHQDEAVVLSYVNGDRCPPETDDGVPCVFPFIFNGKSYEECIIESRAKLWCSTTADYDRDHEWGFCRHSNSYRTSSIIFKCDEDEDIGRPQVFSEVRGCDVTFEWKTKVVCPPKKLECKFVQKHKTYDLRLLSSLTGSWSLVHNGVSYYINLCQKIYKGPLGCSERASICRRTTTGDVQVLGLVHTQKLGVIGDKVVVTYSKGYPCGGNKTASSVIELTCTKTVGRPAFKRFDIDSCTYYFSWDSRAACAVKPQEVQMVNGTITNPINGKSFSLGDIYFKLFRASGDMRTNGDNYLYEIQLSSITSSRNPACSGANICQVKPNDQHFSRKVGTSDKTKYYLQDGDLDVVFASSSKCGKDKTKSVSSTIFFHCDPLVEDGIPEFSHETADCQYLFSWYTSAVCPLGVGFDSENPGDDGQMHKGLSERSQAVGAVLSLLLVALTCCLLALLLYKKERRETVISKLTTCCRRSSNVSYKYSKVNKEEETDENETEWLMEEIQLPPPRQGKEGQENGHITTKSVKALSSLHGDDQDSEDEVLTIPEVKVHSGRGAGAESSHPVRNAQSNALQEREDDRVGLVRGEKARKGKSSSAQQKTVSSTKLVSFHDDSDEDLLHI
inactive: [1] 0.013 | [2] 0.007 | [3] -0.008 | [4] 0.001 | [5] -0.002

Reference: the supplement of paper PMC10849652
